Screening results as filed in PubChem BioAssay.
Peg3 prom inh: Peg3 promoter-driven luciferase inhibitors, primary screen, cell-based, HeLa, luciferase luminescence; HeLa PEG-Prom luciferase reporter, overnight; inhibition, % at 20 µM; 360,000 tested, 1.7% active; AID 588405, 2011;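 active = inhibition of at least 50% at 20 µM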
ABHD5-PLIN5 inh: ABHD5-PLIN5 interaction inhibitors, primary screen, cell lysate, split luciferase complementation, luminescence. AID 602281, 2012. Split G. princeps luciferase complementation, 4 h. Perilipin-5 (Homo sapiens) + 1-acylglycerol-3-phosphate O-acyltransferase ABHD5 (Homo …. 360,000 tested, 0.78% active. inhibition, % at 4 µM;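 active = inhibition above the mean inhibition across every tested compound plus 3 SD, cut at about 22% in these data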;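 also: 0% = DMSO only wells and the 100% control is not disclosed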
Target sequence (Q00G26 whole entry, looked up): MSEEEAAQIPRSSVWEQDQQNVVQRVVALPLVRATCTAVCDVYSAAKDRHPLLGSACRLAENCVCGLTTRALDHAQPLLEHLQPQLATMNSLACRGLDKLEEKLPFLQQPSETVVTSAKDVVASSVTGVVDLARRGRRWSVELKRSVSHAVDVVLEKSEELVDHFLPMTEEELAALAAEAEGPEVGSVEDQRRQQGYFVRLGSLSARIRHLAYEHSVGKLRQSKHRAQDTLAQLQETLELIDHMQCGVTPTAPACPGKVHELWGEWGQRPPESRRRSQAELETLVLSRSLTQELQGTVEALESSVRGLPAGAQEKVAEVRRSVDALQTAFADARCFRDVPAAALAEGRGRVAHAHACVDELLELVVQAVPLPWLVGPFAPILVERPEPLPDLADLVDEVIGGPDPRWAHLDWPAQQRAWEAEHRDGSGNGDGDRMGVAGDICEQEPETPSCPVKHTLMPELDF
Target sequence (Q8WTS1 whole entry, looked up): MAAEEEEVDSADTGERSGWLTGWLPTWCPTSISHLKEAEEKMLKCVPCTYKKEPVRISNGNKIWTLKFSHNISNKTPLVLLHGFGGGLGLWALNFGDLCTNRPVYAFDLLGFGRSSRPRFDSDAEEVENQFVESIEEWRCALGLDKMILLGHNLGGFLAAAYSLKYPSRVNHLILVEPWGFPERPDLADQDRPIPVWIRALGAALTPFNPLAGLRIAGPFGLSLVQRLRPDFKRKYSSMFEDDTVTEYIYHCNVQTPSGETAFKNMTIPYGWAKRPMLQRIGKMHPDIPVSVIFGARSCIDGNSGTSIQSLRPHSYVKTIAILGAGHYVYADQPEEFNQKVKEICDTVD
CF NFkB inh: inhibitors of PAF-induced NF-kB signaling, primary screen, cell-based, GFP fluorescence, uHTS; KKLEB NF-kB-GFP reporter, GFP fluorescence overnight; inhibition, % at 5 µM; 360,000 tested, 0.86% active;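 active = at least 50% inhibition at 5 µM, scaled per plate between neutral and stimulator controls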;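 also: PAF is a Pseudomonas aeruginosa culture filtrate used as stimulus; plate controls were PAF-stimulated DMSO wells for no effect and unstimulated DMSO wells for full effect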
HIF-2a block: HIF-2a reporter inhibitors, primary screen, luminescence, 786-0 RCC cells | inhibition, % at 18.8 µM | 360,000 tested, 0.72% active | 786-0 RCC cells HIF-2a reporter, luciferase luminescence, overnight;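 active = inhibition of the luminescence signal of 40% or more relative to plate controls, in a single-dose primary screen at 18.75 µM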
TRPM1 prom inh: inhibitors of MITF-dependent TRPM1 promoter reporter, primary screen, cell-based, SK-MEL-5, single point, luciferase. SK-MEL-5 TRPM1 promoter luciferase, 24 h. inhibition, % at 12.5 µM. 330,000 tested, 0.83% active. AID 488899, 2010;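 active = mean inhibition across replicates of 60% or more, whatever share of single replicates reaches that level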
KKLEB cytotox: cytotoxicity in KKLEB CF airway cells, primary screen, cytotoxicity control for CF NF-kB inhibitor project, cell-based, uHTS, fluorescence assay plates; KKLEB CF airway cells viability, ATPlite luminescence, overnight; active compounds read low; cells stimulated with P. aeruginosa culture filtrate; activity change (cytotoxicity), % at 5 µM; 360,000 tested, 0.36% active; AID 602141, 2011;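 active = corrected activity change at or below -50% at 5 µM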
The depositor's hits bear a star; / = not tested or not shown. A selection: hits, their analogues and other compounds. The true share with any hit is near 3.1%.

SMILES | Peg3 prom inh | ABHD5-PLIN5 inh | CF NFkB inh | HIF-2a block | TRPM1 prom inh | KKLEB cytotox
O=C(CC(Nc1ccc(Cl)cc1)C(=O)O)c1ccccc1 (centres undefined) | -154 | 22* | -8 | -178 | -71 | -22
O=C(NCCN1CCOCC1)c1ccc(NC(=O)C2COc3ccccc3O2)cc1 (centres undefined) | 0 | -2 | 1 | 8 | -16 | -16
CC1(C)CC(NS(=O)(=O)c2ccc(Cl)cc2)CC(C)(C)N1 | -2 | -2 | -2 | 19 | 2 | -10
COc1ccc(-c2cc(C(F)(F)F)nc(SCC(=O)Nc3sc4c(c3C#N)CCC4)n2)cc1 | 11 | -6 | 44 | 3 | 3 | -61*
COc1ccc(C(C)C)cc1S(=O)(=O)N1CCC(C(=O)NCC2CCCO2)CC1 (centres undefined) | -1 | -1 | -2 | 15 | 1 | 2
CCN(Cc1ccc(OC)c(F)c1)C(=O)CCl | 40 | -3 | 13 | 13 | 75* | 0
Cc1ccccc1Oc1ccc2c(c1)[C@@H]1C[C@H](N(C)C(=O)Nc3cc(Cl)cc(Cl)c3)[C@H]([C@H](C)O)C(=O)N1CC2 | 68* | -1 | -2 | 17 | -7 | -13
CC12C=CC(=O)C=C1C(F)CC1C3CCC(O)(C(=O)CO)C3(C)CC(O)C12F (centres undefined) | -16 | 1 | 69* | 20 | -12 | 24
Cc1cc(Nc2cccc([N+](=O)[O-])c2)n2c(nc3ccccc32)c1C#N | 17 | 0 | 35 | 11 | 76* | -38
CC(C)Cc1nnc(NC(=O)CC(=O)Nc2ccccc2C(=O)O)s1 | 28 | 7 | -6 | 9 | -2 | -1
COc1ccc(C)c2sc(NC(=O)CCS(=O)(=O)c3ccccc3)nc12 | 78* | 2 | 36 | -51 | 8 | -40
Cc1nn(-c2ccccc2)c(=S)c2ccccc12 | 8 | 1 | -2 | 10 | -1 | -2
COc1ccc(-c2nc(CS(=O)CC(=O)NC3CCC(C)CC3)c(C)o2)cc1OC (centres undefined) | -205 | 6 | -6 | -199 | -44 | -19
Nc1cccc2cc(S(=O)(=O)O)ccc12 | 14 | -11 | 7 | 7 | -2 | 4
CCCCCC[N+](C)(C)CCSSCC[N+](C)(C)CCCCCC | -8 | -24 | -16 | 14 | -2 | -10
Oc1ccc(C[C@@H]2CNCCN2CCCCC2CCCCC2)cc1 | 94* | 2 | -1 | 4 | -12 | 5
CCOC(=O)c1c(CSc2ccccc2)n(C)c2cc(Br)c(OCC(O)CNC(CO)(CO)CO)cc12 (centres undefined) | 97* | 15 | -4 | 34 | 90* | -6
COc1ccc(C(=O)OCC(=O)Nc2ccccc2)cc1[N+](=O)[O-] | -5 | 6 | 0 | 2 | 16 | 11
Cc1cc(=O)cc(C)n1-c1ccc(F)cc1F | 16 | 0 | -12 | 8 | -6 | -4
CCOC(=O)c1c(C2CC2)csc1NC(=O)COC(=O)c1cnc(Cl)c(Cl)c1 | 102* | 0 | -3 | -4 | 9 | 6
FC(F)(F)c1cccc(NC(=S)NC(c2ccccc2)c2ccccc2)c1 | 50* | -15 | 46 | 10 | 18 | -42
COc1ccc(N/C=C/C(=O)c2ccccc2)cc1 | -36 | -7 | -18 | -55 | 14 | -54*
Cc1ccc(N=c2oc3cc(O)ccc3cc2C(N)=O)cc1 | -172 | 0 | 83* | -140 | -34 | -23
O=C(Nc1cccc(Cl)c1)Nc1c[nH]c(=O)[nH]c1=O | 7 | -6 | -7 | 6 | -2 | 3
COc1ccc(Oc2nc3ccccc3n(C)c2=O)cc1 | -10 | -1 | 4 | 6 | 5 | -5
SMILES | Peg3 prom inh | ABHD5-PLIN5 inh | CF NFkB inh | HIF-2a block | TRPM1 prom inh | KKLEB cytotox
O=C(CCCOc1ccc(Cl)cc1Cl)NCc1ccncc1 | 16 | 0 | -7 | 8 | -2 | -6
Cc1ccc(OC(=O)C2CCN(C(=O)c3ccccc3C)CC2)c(Br)c1 | -6 | -3 | -7 | 4 | 10 | -1
O=C(Nc1nc2ccccc2n1Cc1ccccc1)c1ccc(COc2ccccc2[N+](=O)[O-])o1 | 28 | 7 | 46 | 7 | 24 | -68*
O=C1/C(=C/c2ccccc2)CCC1C1CCCC1 (centres undefined) | -194 | -5 | -7 | -151 | -61 | 4
Nc1ccc(Cn2ccc3c4c(N)nc(N)nc4ccc32)cc1 | 102* | 1 | -48 | 36 | 85* | 18
COc1ccc(NC(=O)C2c3ccccc3OCC(=O)N2CC(F)(F)F)cc1 (centres undefined) | / | 12 | / | -4 | / | /
O=C(Cc1cccc([N+](=O)[O-])c1)Nc1cccc(C(=O)N2CCCC2)c1 | 12 | 3 | -7 | 10 | / | 6
O=[N+]([O-])c1ccccc1S(=O)(=O)N1CCN(c2ccc(F)cc2)CC1 | 2 | -2 | -4 | -3 | 4 | -9
Cc1ccc(NC(=O)c2cc(C)nc3ccccc23)cc1 | 12 | 11 | -16 | -14 | -6 | 7
COc1ccc(C(=O)CCS(=O)(=O)c2ccc(C)cc2)cc1OC | 59* | 9 | 26 | 22 | -3 | 8
O=C(CN(c1ccc(F)cc1)S(=O)(=O)c1ccccc1)NC1CC2CCC1C2 (centres undefined) | 19 | -3 | 18 | 7 | 8 | -5
Cc1ccccc1-n1c(=O)cc(N2CC(C)OC(C)C2)[nH]c1=O (centres undefined) | -1 | 23* | 12 | -11 | -11 | 4
Cc1nnsc1C(=O)N/N=C/c1ccc2ccccc2c1O | 44 | 1 | 1 | 3 | 69* | -2
Cc1cc(C)nc(/N=C(\N)Nc2ccc(OCCC(C)C)cc2)n1 | 107* | 10 | -6 | 3 | 65* | 1
CN(C(=O)CSc1nc2ccccc2c(=O)n1C)C1CCS(=O)(=O)C1 (centres undefined) | 16 | 2 | 19 | 12 | 2 | 19
NCCCn1c(C(=O)c2cc(Cl)c(N)c(Cl)c2)c2ccc(C(F)(F)F)cc2[n+]1[O-] | 12 | 11 | 10 | 14 | 18 | -2
